Results from the supplement of paper PMC12669032.
Unmarked numbers belong to inactive results.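 How the source made its calls: active = AUC reduced over 20% with Padj below 0.05 in at least 2 of 3 replicates; inactive = otherwise.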

How the values were obtained:
[1] = system: Roseburia intestinalis; test: growth AUC relative to DMSO control (median of replicates) (fraction); higher = more growth (less inhibition), active = hit call of the paper; settings: 20 µM; 24 h
Summary of the method: (§1)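 For each compound at 20 µM (1% DMSO), gut bacterial monocultures seeded at OD600 0.05 grew anaerobically in mGAM at 37 °C in round-bottom 96-well plates. Hourly OD600 readings over 24 h gave growth curves whose minimum OD was set to 0. Area under these curves was normalised to the plate median of solvent-only wells, or to row and column medians on the industrial chemical plate. Values are medians of three biological replicates grown on separate days.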

[2] = system: Streptococcus salivarius; test: as above; settings: 20 µM; 24 h
Summary of the method: as §1

Row | Compound | growth AUC [1] | growth AUC [2]
1 | CC(Oc1ccc(Oc2ccc(Cl)cc2Cl)cc1)C(=O)O (racemic) | 0.989 | 0.934
2 | Oc1ccc(Cl)c(Cl)c1Cl | 1.05 | 0.96
3 | O=C(O)c1nc(Cl)ccc1Cl | 1.07 | 1.02
4 | CCNc1nc(NC(C)C)nc(OC)n1 | 0.953 | 0.945
5 | Nc1c(Cl)c(F)nc(OCC(=O)O)c1Cl | 1 | 1
6 | CCC(C)[C@H]1O[C@]2(C=C[C@@H]1C)C[C@@H]1C[C@@H](C/C=C(\C)[C@@H](O[C@H]3C[C@H](OC)[C@@H](O[C@H]4C[C@H](OC)[C@@H](O)[C@H](C)O4)[C@H](C)O3)[C@@H](C)/C=C/C=C3\CO[C@@H]4[C@H](O)C(C)=C[C@@H](C(=O)O1)[C@]34O)O2.CO[C@H]1C[C@H](O[C@H]2[C@H](C)O[C@@H](O[C@@H]3/C(C)=C/C[C@@H]4C[C@@H](C[C@]5(C=C[C@H](C)[C@@H](C(C)C)O5)O4)OC(=O)[C@@H]4C=C(C)[C@@H](O)[C@H]5OC/C(=C\C=C\[C@@H]3C)[C@]54O)C[C@@H]2OC)O[C@@H](C)[C@@H]1O (some centres undefined) | 0.571 (active) | 0.961
7 | CC(C)(C)C(O)C(Oc1ccc(Cl)cc1)n1cncn1 (centres undefined) | 1.03 | 1.03
8 | O=C(Cc1ccccc1)N/C(=N\OCC1CC1)c1c(C(F)(F)F)ccc(F)c1F | 0.976 | 0.968
9 | CCOP(=S)(OCC)Oc1cc(Cl)c(SC)cc1Cl | 0.994 | 1.01
10 | O=c1oc2ccccc2c(O)c1C1CCCc2ccccc21 (centres undefined) | 1 | 1.01
11 | NC(=S)c1c(Cl)cccc1Cl | 1 | 0.943
12 | CCCOP(=S)(OCCC)SCC(=O)N1CCCCC1C (centres undefined) | 0.992 | 0.953
13 | CCOP(=O)(Sc1ccccc1)Sc1ccccc1 | 0.946 | 0.948
14 | CON(C)C(=O)Nc1ccc(Br)c(Cl)c1 | 0.957 | 0.956
15 | CC1COC(Cn2cncn2)(c2ccc(Oc3ccc(Cl)cc3)cc2Cl)O1 (centres undefined) | 0.823 | 0.962
16 | CC(C)C1(C)N=C(c2ncccc2C(=O)O)NC1=O (centres undefined) | 0.97 | 0.931

Row | Compound | growth AUC [1] | growth AUC [2]
17 | COP(=O)(OC)OC(Br)C(Cl)(Cl)Br (centres undefined) | 1.01 | 0.956
18 | CC1(C)C(/C=C(\Cl)C(F)(F)F)C1C(=O)OC(C#N)c1cccc(Oc2ccccc2)c1 (centres undefined) | 0.952 | 0.981
19 | CC(C)(C)C(O)/C(=C/c1ccc(Cl)cc1Cl)n1cncn1 (mixture of isomers) | 0.929 | 0.945
20 | Clc1cccc(Cl)c1Cl | 0.972 | 1.06
21 | O=C1C2(Cl)C3(Cl)C4(Cl)C(Cl)(Cl)C5(Cl)C3(Cl)C1(Cl)C5(Cl)C24Cl (centres undefined) | 0.0478 (active) | 0.0301 (active)
22 | CC(Oc1cc(Cl)c(Cl)cc1Cl)C(=O)O (centres undefined) | 0.935 | 0.976
23 | CNC(=O)Oc1cccc2ccccc12 | 0.973 | 1.03
24 | CCOP(=S)(OCC)SCS(=O)CC (centres undefined) | 0.995 | 0.976
25 | O=C1C(Cl)=C(Cl)C(=O)C(Cl)=C1Cl | 0.995 | 1.01
26 | [CH3][Hg][Cl] | 1.05 | 0.848
27 | CNC(=O)O/N=C/C(C)(C)S(C)(=O)=O | 1.02 | 1.04
28 | CCN(CC)C(=O)/C(Cl)=C(/C)OP(=O)(OC)OC | 1.01 | 0.994
29 | CNC(=O)Oc1ccccc1C(C)C | 1.06 | 1.04
30 | Nc1ccc(Cl)cc1Cl | 1.02 | 1.03
31 | COc1ccc(C(c2ccc(OC)cc2)C(Cl)(Cl)Cl)cc1 | 0.987 | 0.992
32 | CC1(C)OC(c2ccco2)CN1C(=O)C(Cl)Cl (centres undefined) | 1.03 | 1.01
